A selection: hits, their analogues and other compounds. The true share with any hit is near 10%.
PNC inhibitor: perinucleolar compartment assembly inhibition; 3.1% of 140,000 active; activity change (PNC), negative = inhibition, % at 10 µM; PC3M PTB-GFP, PNC prevalence imaging, 16 h; hits give low values;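 active means readout at or below -70, meaning at least 70% loss of cells showing the perinucleolar compartment, a nuclear body marking cancer cells; inconclusive means readout between -30 and a set limit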
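Read-out is percentage of cells bearing a perinucleolar compartment, from automated 20x imaging of fixed, Hoechst-stained PC3M PTB-GFP cells. Cells were seeded 4 h, then exposed 16 h to compound (23 nl of library stock) in duplicate plates.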
Lamin A splicing: modulators of lamin A splicing; HeLa LMNA splicing GFP/RFP minigene ratio, 48 h; Potency, µM (top dose mostly 46.1 µM), usual class: inhibitors; 0.01% of 200,000 active; active means well fitted inhibition curve with a large enough effect in the signal ratio, with a control signal flat, not every such curve was filed as active; inconclusive means small, poorly fitted or top-dose-only effect, or effect the other way, or a change in a side signal; the % refers to the signal ratio
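S3 HeLa cells stably expressing lamin A-EGFP splicing minigene plus DsRed2, 600 cells/well, 48 h compound exposure at 37C. Laser-scanning cytometry; analysed as GFP (500-530 nm)/RFP (575-640 nm) total intensity ratio; 0.5% DMSO vehicle.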
IMPase cell inh: IMPase inhibition in cells. CHO-M1 cells, IP1 accumulation, HTRF TR-FRET ratio. inhibition (IP1 accumulation), % at 46.1 µM. 120,000 tested, under 10 active; active means well fitted curve in the direction sought with a large enough effect in the signal ratio, not every such curve was filed as active; inconclusive means small, poorly fitted or top-dose-only effect, or a change in a side signal; inactive means no such curve, though single readings can be large or run the other way; the % refers to the signal ratio;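 further: cells stimulated with carbachol in lithium chloride buffer; higher means more IMPase inhibition seen as more IP1 and lower FRET ratio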
Target sequence (P97697 whole entry, looked up): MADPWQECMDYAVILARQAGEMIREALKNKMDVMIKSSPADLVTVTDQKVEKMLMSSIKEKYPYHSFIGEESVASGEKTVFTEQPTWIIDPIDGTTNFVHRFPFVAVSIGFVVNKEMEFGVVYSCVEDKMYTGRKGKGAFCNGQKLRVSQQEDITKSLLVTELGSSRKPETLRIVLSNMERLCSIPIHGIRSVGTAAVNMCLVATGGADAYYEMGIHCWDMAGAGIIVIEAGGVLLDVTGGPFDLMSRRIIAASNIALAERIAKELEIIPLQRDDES
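CHO-M1, 2000 cells/well, cultured 16–30 h; cpd up to 46 uM; carbachol (50 uM solution, stimulation buffer w/ 50 mM LiCl, pH 7.4), 30 min 37C; IP-One TR-FRET, 10 min RT; Ex 320/Em 665, 620; Hill-fit AC50.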
HPGD inh: inhibitors of human 15-hydroxyprostaglandin dehydrogenase (HPGD). P15428. purified HPGD, NADH fluorescence kinetic, PGE2 substrate. Potency, µM, most hits filed as inhibitors. 4.3% of 150,000 active
Target sequence (P15428 whole entry, looked up): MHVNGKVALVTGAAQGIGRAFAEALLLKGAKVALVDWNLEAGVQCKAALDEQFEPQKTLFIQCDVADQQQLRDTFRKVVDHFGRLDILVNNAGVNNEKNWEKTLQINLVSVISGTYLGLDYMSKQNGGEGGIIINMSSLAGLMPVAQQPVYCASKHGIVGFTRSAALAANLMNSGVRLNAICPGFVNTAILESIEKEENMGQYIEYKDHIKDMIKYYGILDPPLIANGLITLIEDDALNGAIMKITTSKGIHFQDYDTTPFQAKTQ
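NADH formation kinetics: reaction with 30 uM PGE2 and 1 mM NAD+ (final), 20 nM enzyme, Tris-HCl pH 8 with Tween 20, after 15 min compound preincubation at room temperature. Fluorescence change, last versus first of five reads.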
Luc counter: blocks Kinase-Glo luciferase, a counter-screen artifact; 0.28% of 200,000 active; Kinase-Glo luciferase, ATP luminescence, 8 min; Potency, µM (highest dose often 38.3 µM), most hits filed as inhibitors; Q27757; active means well fitted inhibition curve with a large enough effect; inconclusive means small, poorly fitted or top-dose-only effect; further: nearly all actives have a fitted effect of over 60% in size
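Kinase-Glo luciferase light output from ATP and luciferin was measured with 10 uM ATP, within the enzyme's linear range. Buffer: 50 mM imidazole pH 7.2, 50 mM KCl, 7 mM MgCl2, 0.01% Tween 20, 0.05% BSA; luminescence read after 8 min at ambient temperature.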
ALDH1A1 block: blocks purified human ALDH1A1 activity. Potency, µM (doses to about 75.3 µM), usual class: inhibitors. Purified ALDH1A1, NADH fluorescence, propionaldehyde substrate. 7.3% of 220,000 active
Numbers stand for hits; – = inactive; ? = inconclusive; · = no result shown; [ ] = remark or other dose. Unless noted, the call rests on the fitted dose curve; in most records, active means well fitted inhibition curve with a large enough effect (not every such curve was filed as active); inconclusive means small, poorly fitted or top-dose-only effect, or another doubt; inactive means no such curve, though single readings can be large or run the other way.

SMILES	PNC inhibitor	Lamin A splicing	IMPase cell inh	HPGD inh	Luc counter	ALDH1A1 block
Cc1ccc(S(=O)(=O)Cc2ccc(C(=O)NCc3ccc4c(c3)OCO4)o2)cc1	-107	–	–	–	–	10µM
CCN(CCCCOC(=O)c1ccc(OC)c(OC)c1)[C@@H](C)Cc1ccc(OC)cc1	·	?	–	–	–	–
Cc1ccc2c(c1)C(=O)C(=O)N2CC(=O)Nc1ccc(N2CCOCC2)cc1	·	·	·	·	–	8.91µM
CCCNS(=O)(=O)c1ccc(CCC(=O)Nc2ccc3c(c2)OCCO3)cc1	–	?	·	–	–	10µM
CC(=O)c1cc(C#N)c(SCC(=O)OC(C)(C)C)nc1C	–	–	–	–	–	6.31µM
CC1CCc2c(sc3nc(CN4CCOCC4)nc(NS(=O)(=O)c4cccc([N+](=O)[O-])c4)c23)C1 (stereo not given)	–	–	–	–	–	4.47µM
COC(=O)CSC(C(=O)Nc1ccc(C)c(C)c1)c1ccccc1 (stereo not given)	–	–	–	–	–	10µM
CCc1nc(SCC(=O)N2CCC(C)CC2)c2c(=O)n(C)c(=O)n(C)c2n1	–	–	–	–	–	11µM
COC(=O)c1nnc(SC)nc1C(=O)OC	·	·	·	–	–	–
COc1ccc(S(=O)(=O)N2CCN(CC(=O)Nc3ccc(C)c(F)c3)CC2)cc1	–	–	–	–	–	10µM
COc1cccc(C2CC(C(F)(F)F)n3ncc(C(=O)NCc4ccco4)c3N2)c1 (stereo not given)	–	–	–	20µM	–	–
Cc1ccc(C)c(Cn2nnc3c(=O)[nH]c(C4CCCN(C(=O)CC(C)C)C4)nc32)c1 (stereo not given)	–	–	–	10µM	–	–
CC(C)(C)c1ccc(/C=C/C(=O)N2CCOCC2)cc1	–	–	·	25.1µM	–	?
N#C/C(=C/c1ccccc1[N+](=O)[O-])c1nc(C2CC2)cs1	–	?	–	?	–	11µM
N#C/C(=C\c1cccs1)C(=O)c1ccccc1Cl	·	·	·	·	·	22.4µM
COc1cccc(/C=N/NC(=O)C(=O)N2CCCC2)c1O	–	–	–	?	?	–
COc1ccc(Cl)cc1C(=O)Nc1ccc2oc(-c3ccc(C(C)(C)C)cc3)nc2c1	·	·	–	·	·	·
CNC(CC(=O)O)C(=O)O (stereo not given)	·	·	·	–	–	–
Clc1cccc(-c2ccc(CNCCCN3CCOCC3)o2)c1	·	·	·	·	–	28.2µM
C=CCN1C(=O)CN=C1Nc1cccc(C)c1	–	–	–	·	·	–
CCCNS(=O)(=O)c1ccc(CCC(=O)NCc2ccco2)cc1	–	–	–	–	–	2.2µM
COc1ncc2nc(-c3ccc(F)cc3)c(=O)n(-c3ccccc3)c2n1	·	–	·	·	·	?
CC[n+]1ccc(C[n+]2ccccc2)c2ccccc21	-82	–	·	?	–	19µM
CC(C)(C)OC(=O)N1CCC(c2c(C(=O)N3CCC(c4ccccc4)C3)cnn2-c2cccc(Cl)c2)CC1 (stereo not given)	·	–	·	·	·	·
CN(Cc1ccccc1)C(=O)[C@H](Cc1ccc2ccccc2c1)NC(=O)[C@@H]1CCCN1C(=O)Nc1ccccc1[N+](=O)[O-]	·	·	·	–	–	–
SMILES	PNC inhibitor	Lamin A splicing	IMPase cell inh	HPGD inh	Luc counter	ALDH1A1 block
O=C(CN1CCN(CC(=O)Nc2ccccc2F)CC1)Nc1ccc2c(c1)OCCO2	·	·	·	·	–	28.2µM
NS(=O)(=O)c1ccc(N/N=C/c2ccccc2C(=O)O)c([N+](=O)[O-])c1	·	–	·	·	–	?
NC(=O)C1CCN(S(=O)(=O)c2cc3c(cc2Cl)NC(=O)CO3)CC1	·	–	·	·	·	·
COc1ccc(-n2cc(C(=O)NCc3ccccc3Cl)c3ccccc3c2=O)cc1	·	–	·	·	·	·
CCOc1ccccc1N1CCN(c2nc(N)c(C#N)c(CC#N)c2C#N)CC1	?	–	–	–	–	20µM
Cc1ccc(-c2ccc(=O)n(CC(=O)NCCc3ccc(Cl)cc3)n2)cc1	·	–	·	·	·	·
CCN(CC)C(=O)C1=C(C)NC(=S)NC1c1cccs1 (stereo not given)	·	·	·	·	–	?
Cc1c(C(=O)Nc2cccc(C(F)(F)F)c2)oc2ccc(S(=O)(=O)N(C)C3CCCCC3)cc12	·	–	·	·	·	·
CC(=O)NC(Cc1c[nH]c2ccccc12)C(=O)OCC(=O)Nc1ccc2c(c1)OCO2 (stereo not given)	–	–	–	–	–	5.01µM
CC12C=C(/C=C/c3ccc(C(F)(F)F)cc3)C(C)(C1)C(c1ccc(C(F)(F)F)cc1)CC2=O (stereo not given)	·	·	·	·	·	–[13.5 µM]
Cc1ccc(C(=O)Nc2ccc(NC(=O)c3cccs3)cc2)cc1[N+](=O)[O-]	·	·	·	·	–	–
CC(C)=CCn1cnc2c1C(NOCc1ccccc1)=NCN2	·	·	·	–	–	–
Cc1cccc(-c2nc3ccccc3c(=O)n2NC(=S)N(C)C)c1	–	–	?	16µM	–	8.9µM

Screening results: PubChem, National Center for Advancing Translational Sciences (NCATS)
